Where “and” joins values, the source holds several entries; their conditions need not be identical. Identical values can stand only once. Results filed as inconclusive are left out. A structure can be active in one record and inactive in another. Calls of active or inactive are those of the source. How the source made its calls, unless noted: active means hit-call score of the fitted dose curve at least 0.9, where 1 is the maximum; inactive means score below 0.9.
What was measured:
[1] = molecular target: Nuclear respiratory factor 1 (Homo sapiens) (UniProt Q16656); assay: ATG_NRF1_CIS: Attagene CIS-FACTORIAL HepG2 Assay for human Nuclear Respiratory Factor 1 (NRF1) Orphan Gene (AID 2282987); conditions: HepG2 NRF1 cis-element reporter, Attagene multiplex; actives raise or lower the signal
Nuclear respiratory factor 1 (Homo sapiens), sequence (Q16656 whole entry, looked up): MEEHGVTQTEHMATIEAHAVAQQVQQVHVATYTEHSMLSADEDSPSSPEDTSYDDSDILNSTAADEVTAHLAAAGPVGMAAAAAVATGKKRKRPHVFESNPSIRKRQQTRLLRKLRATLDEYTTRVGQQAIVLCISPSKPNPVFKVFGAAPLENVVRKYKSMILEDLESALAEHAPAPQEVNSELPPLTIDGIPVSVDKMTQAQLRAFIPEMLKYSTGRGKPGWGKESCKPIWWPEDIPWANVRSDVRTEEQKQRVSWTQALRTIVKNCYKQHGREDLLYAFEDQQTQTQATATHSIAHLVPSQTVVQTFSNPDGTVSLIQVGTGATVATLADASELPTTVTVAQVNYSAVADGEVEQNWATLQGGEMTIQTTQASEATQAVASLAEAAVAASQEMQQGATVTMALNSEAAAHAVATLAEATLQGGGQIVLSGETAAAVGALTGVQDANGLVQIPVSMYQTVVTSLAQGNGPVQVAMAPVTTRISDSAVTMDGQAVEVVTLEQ
Method in brief: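 Endogenous NRF1-driven reporter transcription measured in transiently transfected human HepG2 liver cells. Readout: reporter mRNA by RT-PCR and capillary electrophoresis with fluorescence detection, 24 h post-dosing. Gain or loss of signal fitted relative to DMSO baseline.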

[2] = ATG_NFI_CIS: Attagene CIS-FACTORIAL HepG2 Assay for human Nuclear Factor I (NFI) (AID 2282989); conditions: HepG2 cis-regulatory reporter, NFI response element transcription; actives raise or lower the signal
Method in brief: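 Reporter transcription driven by endogenous transcription factors in HepG2 cells; 24 h treatment. Quantitation by labelled RT-PCR fragments on capillary electrophoresis, gain- or loss-of-signal relative to DMSO.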

[3] = molecular target: Myc proto-oncogene protein (Homo sapiens) (UniProt P01106); assay: ATG_Myc_CIS: Attagene CIS-FACTORIAL HepG2 Assay for human Myelocytomatosis (Myc) Proto-Oncogene Transcription Factor (AID 2282990); conditions: HepG2, Attagene cis-reporter transcription factor activity; actives raise or lower the signal
Myc proto-oncogene protein (Homo sapiens), sequence (P01106 whole entry, looked up, the tested form may be a part): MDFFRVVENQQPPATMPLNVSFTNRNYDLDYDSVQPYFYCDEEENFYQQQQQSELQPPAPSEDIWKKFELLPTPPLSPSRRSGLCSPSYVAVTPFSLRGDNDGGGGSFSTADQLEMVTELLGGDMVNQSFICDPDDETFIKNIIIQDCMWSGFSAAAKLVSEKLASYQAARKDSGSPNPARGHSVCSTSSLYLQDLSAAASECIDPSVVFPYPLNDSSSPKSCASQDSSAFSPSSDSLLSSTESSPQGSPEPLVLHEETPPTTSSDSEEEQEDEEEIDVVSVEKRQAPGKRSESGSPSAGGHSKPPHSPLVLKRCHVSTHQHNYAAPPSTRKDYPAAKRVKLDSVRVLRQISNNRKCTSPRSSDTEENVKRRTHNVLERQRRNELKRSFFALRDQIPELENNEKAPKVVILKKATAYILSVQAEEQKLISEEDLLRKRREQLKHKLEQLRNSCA
Method in brief: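 Fluorescence intensity of reporter-specific cDNA fragments, separated by capillary electrophoresis, gives the signal. Transfected HepG2 cells carrying cis-promoter reporter constructs are incubated with compound for 24 h; DMSO serves as baseline.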

[4] = ATG_NF_kB_CIS: Attagene CIS-FACTORIAL HepG2 Assay for human Nuclear Factor Kappa B (NF-kB) (AID 2282991); conditions: HepG2 Attagene cis-factorial NF-kB reporter mRNA; actives raise or lower the signal
Method in brief: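 Read-out: reporter transcript levels quantified by RT-PCR plus capillary electrophoresis of 6-FAM-labelled, HpaI-cut fragments. Transfected HepG2 cells, 24 h compound exposure, endogenous NF-kB-driven cis element; gain or loss scored versus DMSO.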

[5] = ATG_NRF2_ARE_CIS: Attagene CIS-FACTORIAL HepG2 Assay for human Nuclear Factor Erythroid 2 Related Factor 2 (NFR2) response to Antioxidant Response Elements (ARE) (AID 2282992); conditions: HepG2 Attagene ARE/NRF2 reporter, transcription factor activity; actives raise or lower the signal
Method in brief: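 Multiplexed reporter mRNA profiling in HepG2 after a 24 h chemical exposure. Curves fitted in both directions relative to DMSO negative control.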

[6] = molecular target: Cellular tumor antigen p53 (Homo sapiens) (UniProt P04637); assay: ATG_p53_CIS: Attagene CIS-FACTORIAL HepG2 Assay for human p53 Transcription Factor (AID 2282994); conditions: HepG2 p53 cis-element reporter, Attagene mRNA; actives raise or lower the signal
Cellular tumor antigen p53 (Homo sapiens), sequence (P04637 whole entry, looked up): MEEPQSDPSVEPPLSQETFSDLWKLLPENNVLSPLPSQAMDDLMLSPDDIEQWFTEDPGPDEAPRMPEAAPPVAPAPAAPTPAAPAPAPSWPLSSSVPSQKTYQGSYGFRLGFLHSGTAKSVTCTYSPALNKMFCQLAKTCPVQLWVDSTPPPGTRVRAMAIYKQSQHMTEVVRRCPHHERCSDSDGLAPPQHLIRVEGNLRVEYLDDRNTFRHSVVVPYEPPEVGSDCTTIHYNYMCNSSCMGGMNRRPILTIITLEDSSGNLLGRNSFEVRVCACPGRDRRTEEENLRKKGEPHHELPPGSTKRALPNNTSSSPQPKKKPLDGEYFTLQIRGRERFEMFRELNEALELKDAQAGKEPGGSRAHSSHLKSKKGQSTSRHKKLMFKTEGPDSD
Method in brief: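 Multiplexed reporter mRNA assay in human HepG2 liver cells; cis-regulated units report endogenous factor activity. Values come from bidirectional curve fitting against DMSO negative control after 24 h treatment.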

[7] = BSK_3C_TissueFactor: BioMAP Diversity Plus: 3C Assay for Tissue Factor Biomarker Activity (AID 2282997); conditions: BioMAP 3C HUVEC, tissue factor biomarker readout; actives raise or lower the signal
Method in brief: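 Dosing of human umbilical vein endothelial cells preceded a 24 h incubation. Tissue Factor was then read by ELISA, with increases and decreases both scored relative to DMSO controls.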

[8] = BSK_3C_uPAR: BioMAP Diversity Plus: 3C Assay for Urokinase-type plasminogen activator receptor (uPAR) Biomarker Activity (AID 2282998); conditions: BioMAP 3C HUVEC, uPAR biomarker ELISA; actives raise or lower the signal
Method in brief: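 Readout: ELISA for surface uPAR. System: human umbilical vein endothelial primary cells, 24 h after chemical exposure. Analysis: bidirectional fit, DMSO baseline.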

[9] = BSK_3C_VCAM1: BioMAP Diversity Plus: 3C Assay for Vascular cell adhesion molecule 1 (VCAM1) Biomarker Activity (AID 2282999); conditions: BioMAP 3C HUVEC, VCAM1 ELISA, cytokine-stimulated; actives raise or lower the signal
Method in brief: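 Human umbilical vein endothelial cells (3C system), biomarker read by ELISA 24 h after dosing; bidirectional fit against DMSO baseline. Cytotoxicity tracked by SRB total-protein staining in parallel cultures at biomarker time.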

[10] = BSK_4H_Eotaxin3: BioMAP Diversity Plus: 4H Assay for Eotaxin 3 Biomarker Activity (AID 2283000); conditions: primary human endothelial cells (HUVEC); actives raise or lower the signal
Method in brief: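 Human umbilical vein endothelial cells (BSK_4H system) dosed with test chemical; Eotaxin-3 (CCL26) measured by ELISA 24 h after dosing. Bidirectional curve fitting relative to DMSO negative control as baseline.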

[11] = molecular target: human Peroxisome Proliferator-activated Receptor delta (PPARd), PPARD (gene 5467) (UniProt Q03181); assay: ATG_PPARd_TRANS: Attagene TRANS-FACTORIAL HepG2 Assay for human Peroxisome Proliferator-activated Receptor delta (PPARd) (AID 2283002; active means hit-call score of the fitted dose curve at least 0.9, where 1 is the maximum)
human Peroxisome Proliferator-activated Receptor delta (PPARd), PPARD (gene 5467), sequence (Q03181 whole entry, looked up, the tested form may be a part): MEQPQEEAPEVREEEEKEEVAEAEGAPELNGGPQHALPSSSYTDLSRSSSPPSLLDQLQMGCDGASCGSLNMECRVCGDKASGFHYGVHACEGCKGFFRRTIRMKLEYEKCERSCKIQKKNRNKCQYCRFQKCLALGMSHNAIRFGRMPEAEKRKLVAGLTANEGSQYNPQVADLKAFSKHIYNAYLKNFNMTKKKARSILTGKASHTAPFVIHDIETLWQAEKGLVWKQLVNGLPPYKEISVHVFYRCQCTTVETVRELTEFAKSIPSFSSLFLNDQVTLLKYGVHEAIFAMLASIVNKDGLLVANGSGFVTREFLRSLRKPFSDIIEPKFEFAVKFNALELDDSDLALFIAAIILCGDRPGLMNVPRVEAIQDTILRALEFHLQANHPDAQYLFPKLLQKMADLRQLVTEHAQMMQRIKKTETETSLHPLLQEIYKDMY
Method in brief: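 Fluorescence from capillary electrophoresis of labelled RT-PCR reporter fragments gives the signal; DMSO sets baseline. Cells: HepG2 transiently carrying GAL4-UAS reporter units plus chimeric nuclear receptor-Gal4 proteins, exposed to chemicals for 24 h.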

[12] = read-out: Intercellular Adhesion Molecule 1 (ICAM1), ICAM1 (gene 3383); assay: BSK_3C_ICAM1: BioMAP Diversity Plus: 3C Assay for Intercellular Adhesion Molecule 1 (ICAM1) Biomarker Activity (AID 2283003); conditions: primary human endothelial cells (HUVEC); actives raise or lower the signal
Method in brief: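 Primary human umbilical vein endothelial cells in the BioMAP 3C system were exposed to chemicals for 24 h, then ICAM-1 was quantified by ELISA. Activity was fitted bidirectionally against the DMSO negative control baseline.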

[13] = molecular target: human Retinoic Acid Receptor beta (RARb), RARB (gene 5915) (UniProt P10826); assay: ATG_RARb_TRANS: Attagene TRANS-FACTORIAL HepG2 Assay for human Retinoic Acid Receptor beta (AID 2283004; active means hit-call score of the fitted dose curve at least 0.9, where 1 is the maximum)
human Retinoic Acid Receptor beta (RARb), RARB (gene 5915), sequence (P10826 whole entry, looked up, the tested form may be a part): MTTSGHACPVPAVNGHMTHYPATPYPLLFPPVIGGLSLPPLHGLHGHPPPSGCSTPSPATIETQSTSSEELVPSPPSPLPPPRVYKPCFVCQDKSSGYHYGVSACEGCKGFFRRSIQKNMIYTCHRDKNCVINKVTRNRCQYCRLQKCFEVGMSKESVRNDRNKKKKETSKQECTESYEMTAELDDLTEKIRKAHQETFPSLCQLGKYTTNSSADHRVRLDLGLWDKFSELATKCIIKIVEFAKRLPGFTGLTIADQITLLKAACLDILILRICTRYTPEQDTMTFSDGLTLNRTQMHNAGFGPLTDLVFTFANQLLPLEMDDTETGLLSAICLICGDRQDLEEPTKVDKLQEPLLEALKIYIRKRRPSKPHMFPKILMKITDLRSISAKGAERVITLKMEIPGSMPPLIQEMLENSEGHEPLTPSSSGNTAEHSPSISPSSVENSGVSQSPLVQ
Method in brief: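 Induction of reporter mRNA from a chimeric RARb-Gal4 construct was measured by RT-PCR, FAM labelling, HpaI digestion and capillary electrophoresis. Measurements followed 24 h compound treatment of transiently transfected human HepG2 liver cells, with DMSO as baseline.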

[14] = molecular target: Peroxisome proliferator-activated receptor gamma (Homo sapiens) (UniProt P37231); assay: ATG_PPARg_TRANS: Attagene TRANS-FACTORIAL HepG2 Assay for human Peroxisome Proliferator-activated Receptor-gamma (PPARg) (AID 2283007; active means hit-call score of the fitted dose curve at least 0.9, where 1 is the maximum)
Peroxisome proliferator-activated receptor gamma (Homo sapiens), sequence (P37231 whole entry, looked up, the tested form may be a part): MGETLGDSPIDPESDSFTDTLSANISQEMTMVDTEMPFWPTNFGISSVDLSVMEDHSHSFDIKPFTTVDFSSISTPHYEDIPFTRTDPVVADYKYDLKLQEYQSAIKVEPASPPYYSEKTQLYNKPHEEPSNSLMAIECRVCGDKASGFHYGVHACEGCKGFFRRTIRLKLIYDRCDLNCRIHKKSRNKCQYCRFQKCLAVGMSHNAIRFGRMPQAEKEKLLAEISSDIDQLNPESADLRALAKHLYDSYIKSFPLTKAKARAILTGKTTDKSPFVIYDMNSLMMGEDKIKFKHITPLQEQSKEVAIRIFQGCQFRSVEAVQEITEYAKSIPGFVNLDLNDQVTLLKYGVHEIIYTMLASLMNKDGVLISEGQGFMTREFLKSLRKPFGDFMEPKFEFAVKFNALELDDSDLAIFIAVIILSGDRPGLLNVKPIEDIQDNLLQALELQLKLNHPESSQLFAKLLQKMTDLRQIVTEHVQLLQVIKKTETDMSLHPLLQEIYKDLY
Method in brief: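 Read-out: reporter mRNA induction, detected by fluorescence after RT-PCR and capillary electrophoresis. Transiently transfected human HepG2 liver cells carrying a chimeric NR-Gal4 construct were dosed for 24 h; activity was fitted upward relative to DMSO.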

[15] = molecular target: Nuclear receptor subfamily 1 group I member 2 (Homo sapiens) (UniProt O75469); assay: ATG_PXR_TRANS: Attagene TRANS-FACTORIAL HepG2 Assay for human Pregnane X Receptor (PXR) (AID 2283008; active means hit-call score of the fitted dose curve at least 0.9, where 1 is the maximum)
Nuclear receptor subfamily 1 group I member 2 (Homo sapiens), sequence (O75469 whole entry, looked up, the tested form may be a part): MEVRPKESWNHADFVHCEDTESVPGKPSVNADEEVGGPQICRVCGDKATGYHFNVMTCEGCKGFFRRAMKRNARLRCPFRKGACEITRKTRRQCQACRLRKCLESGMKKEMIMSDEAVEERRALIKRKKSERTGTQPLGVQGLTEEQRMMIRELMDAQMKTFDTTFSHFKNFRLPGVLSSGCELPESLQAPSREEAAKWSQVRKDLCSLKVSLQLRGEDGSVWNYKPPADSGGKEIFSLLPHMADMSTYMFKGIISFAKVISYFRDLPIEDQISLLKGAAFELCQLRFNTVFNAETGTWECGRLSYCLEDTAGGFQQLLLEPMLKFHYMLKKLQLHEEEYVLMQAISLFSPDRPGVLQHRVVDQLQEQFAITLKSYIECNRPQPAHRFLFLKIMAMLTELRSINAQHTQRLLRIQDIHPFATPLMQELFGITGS
Method in brief: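 Measures mRNA induction of a GAL4-UAS-driven reporter in human HepG2 cells transiently expressing PXR fused to Gal4, following 24 h treatment. DMSO served as negative control and baseline.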

[16] = molecular target: human Retinoic Acid Receptor gamma (RARg), RARG (gene 5916) (UniProt P13631); assay: ATG_RARg_TRANS: Attagene TRANS-FACTORIAL HepG2 Assay for human Retinoic Acid Receptor gamma (RARg) (AID 2283009; active means hit-call score of the fitted dose curve at least 0.9, where 1 is the maximum)
human Retinoic Acid Receptor gamma (RARg), RARG (gene 5916), sequence (P13631 whole entry, looked up, the tested form may be a part): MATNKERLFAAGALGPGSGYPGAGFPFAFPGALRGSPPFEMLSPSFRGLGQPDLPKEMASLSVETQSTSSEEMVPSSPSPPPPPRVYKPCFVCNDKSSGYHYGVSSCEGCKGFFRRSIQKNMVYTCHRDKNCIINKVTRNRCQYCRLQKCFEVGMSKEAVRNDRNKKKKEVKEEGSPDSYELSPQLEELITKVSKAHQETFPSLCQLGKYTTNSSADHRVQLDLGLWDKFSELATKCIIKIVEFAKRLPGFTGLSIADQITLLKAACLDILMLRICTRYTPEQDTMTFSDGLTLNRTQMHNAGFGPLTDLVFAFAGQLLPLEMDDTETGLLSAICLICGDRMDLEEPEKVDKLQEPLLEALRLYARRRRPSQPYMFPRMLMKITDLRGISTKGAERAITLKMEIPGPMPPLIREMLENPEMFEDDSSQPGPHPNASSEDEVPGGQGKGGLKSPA
Method in brief: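 HepG2 cells transiently transfected with multiplexed reporter units expressing chimeric RARg-GAL4 and GAL4-UAS-driven reporters; 24 h compound exposure. Reporter mRNA quantified by RT-PCR with fluorescent labelling and capillary electrophoresis; gain-of-signal fitted relative to DMSO baseline.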

[17] = ATG_Oct_MLP_CIS: Attagene CIS-FACTORIAL HepG2 Assay for human Octamer-Binding Transcription Factor (Oct) (AID 2282993); conditions: HepG2 Attagene cis-factorial Oct reporter, mRNA; actives raise or lower the signal
Method in brief: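 Transfected HepG2 cells, 24 h treatment. Reporter mRNA quantified by RT-PCR–capillary electrophoresis; bidirectional fitting against DMSO.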

[18] = molecular target: human Peroxisome Proliferator-activated Receptor alpha (PPARa), PPARA (gene 5465) (UniProt Q07869); assay: ATG_PPARa_TRANS: Attagene TRANS-FACTORIAL HepG2 Assay for human Peroxisome Proliferator-activated Receptor alpha (PPARa) (AID 2283001; active means hit-call score of the fitted dose curve at least 0.9, where 1 is the maximum;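 on AC50: potency for gain of reporter signal over DMSO so agonist or activator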)
human Peroxisome Proliferator-activated Receptor alpha (PPARa), PPARA (gene 5465), sequence (Q07869 whole entry, looked up, the tested form may be a part): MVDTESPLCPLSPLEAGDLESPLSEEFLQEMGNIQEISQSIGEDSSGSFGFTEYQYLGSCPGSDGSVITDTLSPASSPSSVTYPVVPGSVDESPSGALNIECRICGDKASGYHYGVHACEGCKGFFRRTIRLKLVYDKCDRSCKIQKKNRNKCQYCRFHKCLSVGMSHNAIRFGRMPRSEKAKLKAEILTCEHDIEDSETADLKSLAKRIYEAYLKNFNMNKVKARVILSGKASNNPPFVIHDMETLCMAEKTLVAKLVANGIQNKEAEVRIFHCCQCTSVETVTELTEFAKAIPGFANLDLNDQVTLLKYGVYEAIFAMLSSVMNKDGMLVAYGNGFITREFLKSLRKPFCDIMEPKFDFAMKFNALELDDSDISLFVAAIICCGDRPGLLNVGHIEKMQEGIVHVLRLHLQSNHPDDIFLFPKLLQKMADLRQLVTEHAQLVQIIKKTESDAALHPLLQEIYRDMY
Method in brief: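 Measures transcriptional activity of an exogenous chimeric PPARa-Gal4 protein in transiently transfected HepG2 cells after 24 h dosing. Reporter mRNA quantified via RT-PCR and capillary electrophoresis; DMSO served as negative control.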

[19] = molecular target: Retinoic acid receptor alpha (Homo sapiens) (UniProt P10276); assay: ATG_RARa_TRANS: Attagene TRANS-FACTORIAL HepG2 Assay for human Retinoic Acid Receptor alpha (RARa) (AID 2283005; active means hit-call score of the fitted dose curve at least 0.9, where 1 is the maximum)
Retinoic acid receptor alpha (Homo sapiens), sequence (P10276 whole entry, looked up, the tested form may be a part): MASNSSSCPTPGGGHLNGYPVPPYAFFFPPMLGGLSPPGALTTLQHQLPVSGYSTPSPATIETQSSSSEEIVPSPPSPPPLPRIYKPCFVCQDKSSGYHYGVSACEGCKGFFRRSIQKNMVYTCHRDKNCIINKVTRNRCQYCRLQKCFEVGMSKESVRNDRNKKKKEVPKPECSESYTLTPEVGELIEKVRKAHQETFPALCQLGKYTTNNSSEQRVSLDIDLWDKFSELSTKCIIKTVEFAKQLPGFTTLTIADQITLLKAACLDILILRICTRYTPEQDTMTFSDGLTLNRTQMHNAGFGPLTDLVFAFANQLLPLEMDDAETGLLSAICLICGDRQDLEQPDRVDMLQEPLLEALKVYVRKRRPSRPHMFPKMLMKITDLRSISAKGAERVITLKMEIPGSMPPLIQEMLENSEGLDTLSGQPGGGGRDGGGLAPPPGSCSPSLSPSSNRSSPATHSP
Method in brief: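 HepG2 transiently transfected with multiplex GAL4-UAS reporter units including a human RARa–GAL4 chimera; 24 h compound exposure. Reporter mRNA quantified by RT-PCR, 6-FAM labeling and capillary electrophoresis; gain of signal versus DMSO.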

[20] = BSK_3C_Proliferation: Cell Proliferation Assessment in the BioMAP Diversity Plus: 3C Assay (AID 2283006); conditions: primary human endothelial cells (HUVEC);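 further: potency may reflect either rise or fall in cell number versus DMSO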
Method in brief: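 Human umbilical vein endothelial cells were grown sub-confluent and exposed to chemical for 48 h, then fixed with 10% TCA and stained with 0.1% sulforhodamine B; absorbance at 560 nm gave relative cell number, fitted bidirectionally against DMSO baseline.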

Measured: AC50

FC(F)(F)C(F)(F)C(F)(F)C(F)(F)C(F)(F)CCI
active: [5] 88.9 µM | [14] 73 µM
inactive: [1] | [2] | [3] | [4] | [6] | [7] | [8] | [9] | [10] | [11] | [12] | [13] | [15] | [16]

O=C(Cl)C(F)(F)C(F)(F)C(F)(F)C(F)(F)C(F)(F)C(F)(F)C(F)(F)C(F)(F)F
inactive: [1] | [2] | [3] | [4] | [7] | [8] | [9] | [10] | [11] | [12] | [13] | [19] | [16]
active: [5] 15.8 µM | [17] 47.1 µM | [7] 53.4 µM | [8] 30 µM and 46 µM | [10] 42.9 µM and 30 µM | [18] 10.3 µM | [20] 44.9 µM and 53.1 µM and 54.2 µM | [14] 25.2 µM | [15] 54.5 µM

CC(Cc1ccc(O)c(O)c1)C(C)Cc1ccc(O)c(O)c1 (configuration not stated)
inactive: [1] | [3] | [6]
active: [2] 19 µM | [4] 55.3 µM | [5] 22.8 µM | [17] 20.6 µM | [14] 19.3 µM | [15] 6.87 µM

Cc1cccc(N(C)C)c1
inactive: [1] | [2] | [3] | [4] | [5] | [17] | [18] | [14] | [15] | [16]

CS(C)(=O)=O
inactive: [1] | [2] | [3] | [4] | [17] | [8] | [10] | [18] | [12] | [15]
active: [5] 27.5 µM

C=C(C)C(=O)OCCC(F)(F)C(F)(F)C(F)(F)C(F)(F)C(F)(C(F)(F)F)C(F)(F)F
inactive: [1] | [2] | [3] | [4] | [5] | [6] | [7] | [8] | [9] | [10] | [11] | [12] | [19] | [14] | [15]

FC(F)(F)C(F)(F)C(F)(F)N(C(F)(F)C(F)(F)C(F)(F)F)C(F)(F)C(F)(F)C(F)(F)F
inactive: [1] | [2] | [3] | [4] | [5] | [17] | [8] | [10] | [11] | [12] | [13] | [19] | [14] | [16]

— PubChem BioAssay (EPA / NIEHS)
